Assay [1] concerns the target human Caspase 2 (CASP2), CASP2 (gene 835) (UniProt P42575). Nature of the assay: NVS_ENZ_hCASP2: NovaScreen (NVS) Enzymatic Assay for human Caspase 2 (CASP2) (AID 2283135). A digest of the protocol: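 Single-point duplicate testing at 25 uM preceded concentration series topping at 50 uM. Activity of the recombinant E. coli-derived protease was followed by fluorescent substrate cleavage 1 h post-dosing, relative to DMSO.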

In assay [2] the target is human Acid Phosphatase 1 (ACP1), ACP1 (gene 52) (UniProt P24666). Nature of the assay: NVS_ENZ_hACP1: NovaScreen (NVS) Enzymatic Assay for human Acid Phosphatase 1 (ACP1) (AID 2283136). The gist of the method: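 Cell-free fluorescence read-out of phosphatase activity, substrate and product separated by mobility shift, taken 1.5 h after compound addition; protein produced in Sf9. Single 25 uM duplicate screen, followed by concentration series for actives, scored as signal loss relative to DMSO.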
Sequence of human Acid Phosphatase 1 (ACP1), ACP1 (gene 52) (P24666 whole entry, looked up): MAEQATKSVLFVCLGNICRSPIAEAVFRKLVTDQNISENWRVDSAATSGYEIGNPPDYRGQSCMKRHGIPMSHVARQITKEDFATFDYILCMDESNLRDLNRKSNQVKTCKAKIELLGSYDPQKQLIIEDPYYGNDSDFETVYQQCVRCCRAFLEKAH

Assay [3] addresses human Aurora Kinase A - serine/threonine-protein Kinase 6 (AurA), AURKA (gene 6790) (UniProt O14965). Nature of the assay: NVS_ENZ_hAurA: NovaScreen (NVS) Enzymatic Assay for human Aurora Kinase A - serine/threonine-protein Kinase 6 (AurA) (AID 2283142). A digest of the protocol: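 Recombinant human AurA activity read by fluorescence after mobility-shift separation of product from substrate; 1 hour incubation. Chemicals first run in duplicate at 25 uM, then concentration series to 50 uM if over threshold; fitted relative to DMSO.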

Assay [4] addresses human Beta-secretase (BACE), BACE1 (gene 23621) (UniProt P56817). Nature of the assay: NVS_ENZ_hBACE: NovaScreen (NVS) Enzymatic Assay for human Beta-secretase (BACE) (AID 2283140).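 Note: hits are inhibitors that reduce fluorescent substrate signal versus DMSO.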 A digest of the protocol: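 Enzyme activity of SF9-produced BACE1 is measured cell-free by fluorescence, 1 hour post dosing, normalised to DMSO. Screening used 25 uM in duplicate, with concentration-response follow-up for actives.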

For assay [5], the target named is human Caspase 5 (CASP5), CASP5 (gene 838) (UniProt P51878). Nature of the assay: NVS_ENZ_hCASP5: NovaScreen (NVS) Enzymatic Assay for human Caspase 5 (CASP5) (AID 2283137). The gist of the method:
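Caspase 5 enzyme activity, detected as fluorescence signal loss, is measured in a biochemical format using E. coli-expressed protein. Reading occurs 2 hours post-dosing. Screening runs at 25 uM, with confirmed actives titrated to 50 uM maximum.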

Assay [6] deals with human AKT serine/threonine Kinase 1 (AKT1), AKT1 (gene 207) (UniProt P31749). The assay is described as follows: NVS_ENZ_hAKT1: NovaScreen (NVS) Enzymatic Assay for human AKT serine/threonine Kinase 1 (AKT1) (AID 2283138). The gist of the method: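 A biochemical assay with recombinant enzyme and specific substrate, read by fluorescence intensity with mobility-shift separation 1 hour after dosing. Actives from 25 uM duplicate screening were titrated up to 50 uM against DMSO baseline.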
Sequence of human AKT serine/threonine Kinase 1 (AKT1), AKT1 (gene 207) (P31749 whole entry, looked up): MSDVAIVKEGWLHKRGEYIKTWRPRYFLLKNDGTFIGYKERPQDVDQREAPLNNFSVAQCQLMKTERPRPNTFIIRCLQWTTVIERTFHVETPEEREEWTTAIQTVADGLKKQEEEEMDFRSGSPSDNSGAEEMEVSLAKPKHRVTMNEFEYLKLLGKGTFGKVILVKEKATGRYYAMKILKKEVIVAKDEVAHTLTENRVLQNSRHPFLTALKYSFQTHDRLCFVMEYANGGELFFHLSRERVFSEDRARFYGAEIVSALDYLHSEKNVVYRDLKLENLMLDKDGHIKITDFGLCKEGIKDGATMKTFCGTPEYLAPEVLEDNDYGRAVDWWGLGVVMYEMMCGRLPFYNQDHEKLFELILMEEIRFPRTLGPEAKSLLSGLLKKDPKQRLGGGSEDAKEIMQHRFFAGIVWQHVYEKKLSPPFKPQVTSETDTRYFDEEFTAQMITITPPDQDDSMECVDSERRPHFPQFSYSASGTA

Assay [7] deals with Caspase-1 (Homo sapiens) (UniProt P29466). The assay is described as follows: NVS_ENZ_hCASP1: NovaScreen (NVS) Enzymatic Assay for human Caspase 1 (CASP1) (AID 2283132). The protocol:
NVS_ENZ_hCASP1 is a biochemical, single-readout assay that uses extracted gene-proteins from E. coli in a cell-free assay. Measurements were taken 1 hour after chemical dosing in a 96-well plate.NVS_ENZ_hCASP1 is one of one assay component(s) measured or calculated from the NVS_ENZ_hCASP1 assay. It is designed to make measurements of enzyme activity, a form of enzyme reporter, as detected with fluorescence intensity signals by Fluorescence technology.Data from the assay component NVS_ENZ_hCASP1 was analyzed into 1 assay endpoint. This assay endpoint, NVS_ENZ_hCASP1, was analyzed in the positive analysis fitting direction relative to DMSO as the negative control and baseline of activity. […] Furthermore, this assay endpoint can be referred to as a primary readout, because this assay has produced multiple assay endpoints where this one serves a enzymatic activity function. […]
Binding assays used specific radioligands (tritiated, iodinated) with non-radioactive competitive displacement ligands in agonist or antagonist protocols (as indicated) and various reference compounds and inhibitors to titrate specific binding to receptors and transporters. Most enzyme assays (CYPs, kinases, phosphatases, proteases, HDACs) used recombinant protein and specific substrates (fluorescence mostly, some colorimetric and radioactive) and inhibitors, followed by a biochemical separation of substrate and product. […]

Assay [8] has as its target human Caspase 10 (CASP10), CASP10 (gene 843) (UniProt Q92851). Nature of the assay: NVS_ENZ_hCASP10: NovaScreen (NVS) Enzymatic Assay for human Caspase 10 (CASP10) (AID 2283133). The protocol: NVS_ENZ_hCASP10 is a biochemical, single-readout assay that uses extracted gene-proteins from E. coli in a cell-free assay. Measurements were taken 1 hour after chemical dosing in a 96-well plate.NVS_ENZ_hCASP10 is one of one assay component(s) measured or calculated from the NVS_ENZ_hCASP10 assay. It is designed to make measurements of enzyme activity, a form of enzyme reporter, as detected with fluorescence intensity signals by Fluorescence technology.Data from the assay component NVS_ENZ_hCASP10 was analyzed into 1 assay endpoint. This assay endpoint, NVS_ENZ_hCASP10, was analyzed in the positive analysis fitting direction relative to DMSO as the negative control and baseline of activity. Using a type of enzyme reporter, loss-of-signal activity can be used to understand changes in the enzymatic activity as they relate to the gene CASP10. Furthermore, this assay endpoint can be referred to as a primary readout, because this assay has produced multiple assay endpoints where this one serves a enzymatic activity function. To generalize the intended target to other relatable targets, this assay endpoint is annotated to the protease intended target family, where the subfamily is cysteine protease. […]

The target in assay [9] is human AKT serine/threonine Kinase 2 (AKT2), AKT2 (gene 208) (UniProt P31751). The assay is described as follows: NVS_ENZ_hAKT2: NovaScreen (NVS) Enzymatic Assay for human AKT serine/threonine Kinase 2 (AKT2) (AID 2283141). A digest of the protocol: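 Cell-free fluorescence/electrophoretic mobility shift readout of recombinant human AKT2 activity, 1 h after chemical dosing. Duplicate primary screen at 25 uM, then singleton concentration-response up to 50 uM; loss of signal versus DMSO baseline.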
Sequence of human AKT serine/threonine Kinase 2 (AKT2), AKT2 (gene 208) (P31751 whole entry, looked up): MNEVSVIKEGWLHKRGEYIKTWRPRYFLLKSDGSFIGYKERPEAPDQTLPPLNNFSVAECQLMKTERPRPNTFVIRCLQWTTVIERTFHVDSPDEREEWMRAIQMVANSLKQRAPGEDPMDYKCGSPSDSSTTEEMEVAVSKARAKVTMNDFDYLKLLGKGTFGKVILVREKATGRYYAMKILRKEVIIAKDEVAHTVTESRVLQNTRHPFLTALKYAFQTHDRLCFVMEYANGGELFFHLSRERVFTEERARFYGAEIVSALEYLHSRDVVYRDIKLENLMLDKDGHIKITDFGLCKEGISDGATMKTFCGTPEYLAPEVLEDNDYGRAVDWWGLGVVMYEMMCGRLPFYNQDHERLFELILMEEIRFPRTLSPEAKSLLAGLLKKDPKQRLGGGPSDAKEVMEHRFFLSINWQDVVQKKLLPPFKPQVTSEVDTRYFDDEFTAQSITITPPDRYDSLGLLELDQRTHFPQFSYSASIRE

Assay [10] addresses CDK2 (gene 1017) (UniProt P24941). The assay is described as follows: NVS_ENZ_hCDK2: NovaScreen (NVS) Enzymatic Assay for human Cyclin-Cependent Kinase 2 (CDK2) (AID 2283144). The gist of the method: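 Compounds screened in duplicate at 25 uM, then in singleton concentration-response to a maximum of 50 uM, against recombinant CDK2; kinase activity read 1 hr after dosing by fluorescence with mobility-shift separation of substrate and product.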

Each structure is given as a SMILES string. Results filed as inconclusive are left out. The source made the active and inactive calls. Rule for the calls: active = hit-call score of the fitted dose curve at least 0.9, where 1 is the maximum; inconclusive = response in the unintended direction; inactive = score below 0.9.

Sequence of human Caspase 5 (CASP5), CASP5 (gene 838) (P51878 whole entry, looked up): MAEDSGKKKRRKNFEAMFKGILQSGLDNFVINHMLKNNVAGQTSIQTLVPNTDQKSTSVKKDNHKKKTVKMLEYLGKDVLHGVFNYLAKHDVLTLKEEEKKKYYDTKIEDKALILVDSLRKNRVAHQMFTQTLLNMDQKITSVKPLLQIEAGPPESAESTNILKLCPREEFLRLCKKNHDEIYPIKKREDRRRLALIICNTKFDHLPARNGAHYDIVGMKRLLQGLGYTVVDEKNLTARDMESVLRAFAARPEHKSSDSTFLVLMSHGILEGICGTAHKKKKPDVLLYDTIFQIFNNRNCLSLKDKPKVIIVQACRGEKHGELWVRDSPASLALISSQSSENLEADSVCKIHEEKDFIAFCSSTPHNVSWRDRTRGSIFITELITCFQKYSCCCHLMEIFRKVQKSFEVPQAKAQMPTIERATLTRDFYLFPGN
Sequence of human Aurora Kinase A - serine/threonine-protein Kinase 6 (AurA), AURKA (gene 6790) (O14965 whole entry, looked up): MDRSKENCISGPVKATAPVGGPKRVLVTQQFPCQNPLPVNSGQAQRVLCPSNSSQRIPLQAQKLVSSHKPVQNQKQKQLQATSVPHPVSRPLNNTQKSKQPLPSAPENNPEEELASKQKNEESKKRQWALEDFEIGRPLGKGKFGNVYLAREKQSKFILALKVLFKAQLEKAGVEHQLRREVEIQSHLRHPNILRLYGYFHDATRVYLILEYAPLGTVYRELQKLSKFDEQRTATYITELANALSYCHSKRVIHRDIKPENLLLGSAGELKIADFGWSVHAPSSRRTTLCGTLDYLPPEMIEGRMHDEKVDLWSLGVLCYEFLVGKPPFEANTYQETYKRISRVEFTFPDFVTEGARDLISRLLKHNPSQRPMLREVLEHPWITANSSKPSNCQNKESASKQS
Sequence of human Beta-secretase (BACE), BACE1 (gene 23621) (P56817 whole entry, looked up): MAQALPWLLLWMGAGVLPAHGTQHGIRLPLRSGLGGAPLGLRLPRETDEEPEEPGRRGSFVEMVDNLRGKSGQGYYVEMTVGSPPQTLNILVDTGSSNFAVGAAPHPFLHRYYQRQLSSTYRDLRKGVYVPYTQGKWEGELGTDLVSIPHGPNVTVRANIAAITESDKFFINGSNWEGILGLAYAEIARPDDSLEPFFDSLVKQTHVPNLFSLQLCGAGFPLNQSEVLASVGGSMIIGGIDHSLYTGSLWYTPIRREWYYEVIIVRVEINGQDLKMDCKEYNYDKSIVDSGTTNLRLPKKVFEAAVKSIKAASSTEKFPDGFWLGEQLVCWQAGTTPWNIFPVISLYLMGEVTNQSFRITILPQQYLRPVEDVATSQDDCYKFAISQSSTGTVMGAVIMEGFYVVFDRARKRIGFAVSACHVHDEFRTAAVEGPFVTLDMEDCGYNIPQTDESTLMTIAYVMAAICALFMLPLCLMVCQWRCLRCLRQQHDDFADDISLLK
Sequence of human Caspase 2 (CASP2), CASP2 (gene 835) (P42575 whole entry, looked up): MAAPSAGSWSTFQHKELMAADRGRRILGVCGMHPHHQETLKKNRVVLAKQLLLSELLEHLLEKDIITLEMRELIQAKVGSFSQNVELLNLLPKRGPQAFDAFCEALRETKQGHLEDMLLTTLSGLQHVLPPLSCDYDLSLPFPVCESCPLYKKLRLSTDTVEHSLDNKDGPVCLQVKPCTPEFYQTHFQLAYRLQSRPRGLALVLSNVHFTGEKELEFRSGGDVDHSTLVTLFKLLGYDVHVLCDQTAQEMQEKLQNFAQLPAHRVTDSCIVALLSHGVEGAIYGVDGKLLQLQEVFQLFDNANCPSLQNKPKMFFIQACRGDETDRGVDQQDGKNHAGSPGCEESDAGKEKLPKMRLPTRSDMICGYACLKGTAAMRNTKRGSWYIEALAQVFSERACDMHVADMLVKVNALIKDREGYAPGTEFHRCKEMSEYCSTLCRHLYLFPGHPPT
Sequence of Caspase-1 (Homo sapiens) (P29466 whole entry, looked up): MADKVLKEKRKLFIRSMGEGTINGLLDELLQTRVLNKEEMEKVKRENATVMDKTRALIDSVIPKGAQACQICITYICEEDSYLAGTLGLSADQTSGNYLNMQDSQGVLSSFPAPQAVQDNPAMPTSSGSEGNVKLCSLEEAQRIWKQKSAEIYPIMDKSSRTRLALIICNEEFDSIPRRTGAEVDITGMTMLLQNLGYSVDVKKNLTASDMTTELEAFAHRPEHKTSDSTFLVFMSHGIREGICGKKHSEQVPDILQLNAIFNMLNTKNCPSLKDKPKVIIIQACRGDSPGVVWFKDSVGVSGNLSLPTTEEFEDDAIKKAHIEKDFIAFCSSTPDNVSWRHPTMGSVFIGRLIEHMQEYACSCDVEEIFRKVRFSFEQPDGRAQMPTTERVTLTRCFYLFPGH
Sequence of human Caspase 10 (CASP10), CASP10 (gene 843) (Q92851 whole entry, looked up): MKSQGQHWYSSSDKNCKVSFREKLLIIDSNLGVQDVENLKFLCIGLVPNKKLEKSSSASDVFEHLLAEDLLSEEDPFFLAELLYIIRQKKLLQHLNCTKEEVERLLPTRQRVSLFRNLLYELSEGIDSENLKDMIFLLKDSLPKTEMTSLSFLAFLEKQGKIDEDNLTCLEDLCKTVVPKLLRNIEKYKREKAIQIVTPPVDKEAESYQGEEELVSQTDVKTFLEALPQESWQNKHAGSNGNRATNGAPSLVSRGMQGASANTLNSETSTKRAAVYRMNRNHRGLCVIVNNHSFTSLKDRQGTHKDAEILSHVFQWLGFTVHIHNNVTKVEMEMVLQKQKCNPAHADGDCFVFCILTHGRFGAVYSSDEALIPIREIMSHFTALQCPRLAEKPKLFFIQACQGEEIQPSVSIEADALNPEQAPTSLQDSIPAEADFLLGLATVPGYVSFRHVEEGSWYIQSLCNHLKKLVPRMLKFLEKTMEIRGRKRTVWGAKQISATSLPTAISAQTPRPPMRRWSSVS

Regarding `Clc1cccc(Cl)c1Cl`, the result in assay [1], in assay [2] and in assay [3] was inactive.
As for `O=C(Cc1ccccc1)OCCc1ccccc1`, the AC50 in assay [4] is 25 µM (active).
For `Nc1c(Oc2ccccc2)cc(O)c2c1C(=O)c1ccccc1C2=O`, the AC50 in [5] is 0.133 µM (active); in assay [4], 5.73 µM (active).
Take `CCCCCCCCCCCCc1cccc(S(=O)(=O)O)c1`: the call in assay [2] was inactive. Further, the values for the AC50 in [6], in [4] and in assay [3] were 35 µM (active), 0.428 µM (active) and 16.1 µM (active), respectively.
Consider `CCCCCCCCCCCCOS(=O)(=O)O`, for which, in assay [3], the AC50 is 28.5 µM (active).
On to `Oc1cc(Cl)c(Cl)cc1Cl`, for which the compound was classed as inactive in assay [6].
For `CC(C)O.CC(C)O.OCCN(CCO)CCO.OCCN(CCO)CCO.[Ti]`, the AC50 in [7] is 1.37 µM (active); in [8], 8.59 µM (active); in [1], 3.12 µM (active); in assay [5] it was 1.81 µM (active); in [6] it was 0.00319 µM (active); in assay [4] it was 7.67 µM (active). Further, the AC50 is 3.46 µM (active) in assay [9], 4.96 µM (active) in assay [3] and 0.003 µM (active) in assay [10].
Turning to `N#Cc1cccnc1`, the result in assay [2], in [3] and in [10] was inactive.
For `Nc1ccc(N)cc1`, the AC50 was 5.42 µM (active) in [5] and 15.1 µM (active) in [4].
On to `O=C(N[C@H]1CN2CCC1CC2)c1ccc2c(c1)OCCO2`, for which the call in assay [1], in assay [4] and in [3] was inactive.
Regarding `BrCCCCBr`, the outcome in [4] was inactive.
Turning to `O=c1oc2ccccc2c(O)c1C(CC(O)c1ccc(-c2ccc(Br)cc2)cc1)c1ccccc1` (centres undefined), the AC50 in assay [5] was 9.45 µM (active).
Regarding `COc1ccccc1N`, the result in assay [6] and in [9] was inactive.
For `CN(C)C(=S)S`, the outcome in assay [4] was inactive.

The record behind these values is PubChem BioAssay (EPA / NIEHS).
